Assay outcomes deposited in PubChem BioAssay by National Center for Advancing Translational Sciences (NCATS).
Compounds with a hit are over-represented: about 6% of the library has one in this group of screens.
DRD3 antagonist: blocks the human D3 dopamine receptor; max response, negative = inhibition, %; 360,000 tested, 2.5% active; AID 652054; D3R cells, DiscoveRx beta-arrestin luminescence, antagonist mode; stronger effect = lower value; P35462; in the data active means max response below about -50%; inconclusive means no clear call, values can overlap the other calls; further: on the % scale 0 is the no-effect control and ±100 the full control effect
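Cells expressing the human receptor were seeded at 1500 cells/well, incubated overnight at 37 degrees C in 5% CO2, then exposed to library compounds with dopamine controls for 90 minutes at 37 degrees C before luminescent detection.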
D1 antag: blocks dopamine activation of the human D1 receptor | P21728 | 360,000 tested, 3.2% active | activity change, negative = inhibition, % at 10 µM | HEK293 TREx D1 cells, calcium flux, dopamine EC80; stronger effect = lower value; in the data active means activity change below about -30%; further: on the % scale 0 is the no-effect control and ±100 the full control effect
Target sequence (P21728 whole entry, looked up): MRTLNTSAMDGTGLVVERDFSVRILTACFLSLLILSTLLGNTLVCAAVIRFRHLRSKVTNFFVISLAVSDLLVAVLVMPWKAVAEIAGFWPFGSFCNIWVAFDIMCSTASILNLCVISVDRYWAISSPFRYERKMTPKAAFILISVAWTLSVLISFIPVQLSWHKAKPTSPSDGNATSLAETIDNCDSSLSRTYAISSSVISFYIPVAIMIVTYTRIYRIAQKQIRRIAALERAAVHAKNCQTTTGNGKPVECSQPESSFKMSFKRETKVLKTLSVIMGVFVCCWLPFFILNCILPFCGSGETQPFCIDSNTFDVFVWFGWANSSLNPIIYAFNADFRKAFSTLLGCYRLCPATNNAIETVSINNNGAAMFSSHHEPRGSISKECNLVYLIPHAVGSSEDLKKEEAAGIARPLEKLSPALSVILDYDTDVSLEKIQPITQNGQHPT
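Tetracycline-induced HEK293 Trex D1 cells, force-coupled to calcium, dye-loaded; compounds added and read 180 s, then EC80 dopamine added and calcium flux tracked kinetically another 180 s.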
D1 PAM: potentiators of human D1 dopamine receptor; P21728; HEK293 TREx D1 cells, calcium flux, dopamine EC20 potentiation; potentiation, % at 10 µM; 360,000 tested, 0.036% active; in the data active means potentiation above about 30%; further: 0% is about no effect
D1 ag: human D1 receptor agonism; P21728; HEK293 T-REx D1 cells, calcium flux, agonist mode; activation, % at 2 µM; 360,000 tested, 1% active; AID 504660; in the data active means activation above about 30%; further: 0% is about no effect
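Inducible HEK293 T-REx D1 cells, force-coupled to calcium signalling, were plated at 4000 cells/well with tetracycline and held overnight at 30 C. After no-wash calcium dye loading, compound-evoked calcium rise over 180 s flagged agonists.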
D3 ag: D3 dopamine receptor (human) agonism. P35462. D3R DiscoveRx beta-arrestin cells, luminescence, 90 min. max activation, %. 410,000 tested, 0.58% active. AID 652048; in the data active means max activation above about 30%; further: 0% is about no effect
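Cells at 1500/well, incubated overnight, then treated with pinned compounds (dopamine as control) for 90 min at 37 degrees C. DiscoveRx reagent added for 30 - 60 minutes at room temperature; luminescence read.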
Chronic BCR inh: inhibitors of chronic active B-cell receptor signaling. ABC-DLBCL IkBa-CBG/CBR reporter, luminescence ratio, 4 h. 340,000 tested, 0.05% active. Potency, µM (doses to about 46.1 µM), for inactives: top-dose activity change, negative = inhibition, usual class: inhibitors; active means well fitted inhibition curve with a large enough effect in the signal ratio, with a control signal flat, not every such curve was filed as active; inconclusive means small, poorly fitted or top-dose-only effect, or effect the other way, or a change in a side signal; the % refers to the signal ratio;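 further: potency means the concentration at half of the fitted maximal effect; plate controls were basal doxycycline-induced cells for no effect and cells given 10 µM MG132 for full effect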
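TMD8 human ABC-DLBCL cells with doxycycline-inducible IκBα–green luciferase fusion and unfused red luciferase, in 0.5% FBS medium; compounds up to 46 uM, 4 h at 37C. Green/red luminescence ratio, filter-overlap corrected, fitted to concentration-response curves.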
Active calls of the source: *; ? = inconclusive; · = no result shown; ! = not active in a repeat.

SMILES	DRD3 antagonist	D1 antag	D1 PAM	D1 ag	D3 ag	Chronic BCR inh
c1ccc(N2CCN(Cc3ccsc3)CC2)nc1	?	7	-10	1	53*	10%
CC(=O)Nc1ccc(CN(C)c2c(C)nc3ccc(C(=O)NCCCN4CCCC4=O)cn23)cc1	3	·	·	·	2	·
CCCCOC(=O)Nc1ccc(C(=O)OCCC)cc1	-5	-31*	-16	2	-1	-2%
COc1ccc(CC2(CO)CCN(S(=O)(=O)c3sccc3C)CC2)cc1	8	-14	-6	32*	14	-2%
COc1cc(Br)c(C(=O)c2nccc3cc(OC)c(OC)cc23)cc1OC	3	-31*	-6	1	-3	-3%
O=C(NC1CCCCC1)C(c1ccnc2ccccc12)n1c(=O)c(-c2ccccc2)nc2ccccc21 (stereo not given)	-68*	·	·	·	-17	·
O=C(NC(c1ccc(-c2ccccc2)cc1)c1cnccn1)C1CCN(Cc2cccc(C(F)(F)F)c2)CC1 (stereo not given)	0	·	·	·	-5	·
Cc1ccc(NC(=O)c2ccc(NCCCN3CCOCC3)c([N+](=O)[O-])c2)cc1Cl	-51*	2	-4	0	-15	?
O=C(c1ccc(C(F)(F)F)cc1)N1CCC(=O)N([C@H](COCc2ccc(Cl)cc2)Cc2ccccc2)CC1	11	·	·	·	-2	·
O=C(C1CCN(c2ncnc3c2nc2n3CCCCC2)CC1)N1CCN(c2ccccc2)CC1	·	4	0	-2	12	·
COc1ccc(NC(=O)CN(C)S(=O)(=O)c2ccc3nc(C)sc3c2)cc1Cl	·	-13	-4	9	-3	·
Cc1cccc(NC(=O)c2cc(S(=O)(=O)NCc3ccc4c(c3)OCO4)ccc2F)c1C	·	-16	-3	-3	6	-22%
CSc1ccc(-c2nc3cccc(C)n3c2Nc2ccc(Cl)cc2)cc1	·	5	-2	2	-10	·
CSc1ccc(OC2(C)CCN(Cc3cc4ccccc4o3)C2)cc1 (stereo not given)	-74*	·	·	·	-5	·
COc1ccccc1NS(=O)(=O)c1cccc(C(=O)NCC(c2ccco2)N(C)C)c1 (stereo not given)	-68*	-12	-3	5	-35	0%
O=S(=O)(c1ccc(Cl)cc1)N1CCC(N2CCOCC2)CC1	?	-17	-5	1	2	14%
COc1ccc(CN(C)CC(O)COc2ccc(-c3ccccc3)cc2)cc1OC (stereo not given)	?	-6	-6	43*	-5	?
CCOc1cc(/C=N/n2c(COc3ccccc3)n[nH]c2=S)ccc1O	-8	0	-4	102*	-1	-19%
COc1ccccc1N1CCN(CCC(=O)Nc2ccc(F)cc2)CC1	-98*	0	-13	-1	-18	8%
CCCOC(=O)c1ccc(NC(=O)/C=C/c2cccs2)cc1	-8	-43*	-2	8	-11	?
CCN1CCN(C(=O)c2ccc(CSc3ccc(C)cc3)cc2)CC1	-53*	5	21	183*	-30	?
Cc1ccc(-c2nn(-c3ccccc3)cc2/C=C/C(=O)Nc2nccs2)cc1	45	-31*	-5	13	6	?
CCc1ccc(S(=O)(=O)NCc2cccs2)cc1	-65*	-21	-10	6	-5	-1%
Cc1ccc(-c2noc(CN(C(=O)c3cccs3)C(C)C)n2)cc1	9	-30*	0	3	7	?
Cc1cc(C)n(-c2cc(N3CCN(S(=O)(=O)c4ccc5ccccc5c4)CC3)ccc2[N+](=O)[O-])n1	-55*	-13	1	1	1	14%
SMILES	DRD3 antagonist	D1 antag	D1 PAM	D1 ag	D3 ag	Chronic BCR inh
Cn1nnnc1Sc1ncnc2scc(-c3cc4ccccc4o3)c12	·	-44*!	-6	3	·	?
CCC(=O)N1CCc2cc(Br)cc(S(=O)(=O)N3CCCC(C(=O)Nc4cccc(F)c4)C3)c21 (stereo not given)	·	-3	2	0	-12	·
Cc1cccc(NC(=S)NNC(=O)c2csc3c2CCC(C)C3)c1 (stereo not given)	-14	0	0	-2	-11	?
O=C(COC(=O)c1cc(Br)ccc1Cl)NC1CC1	1	-1	-5	0	-2	-6%
Cc1ccc(SC(CC(=O)c2ccc(F)cc2)C(=O)O)cc1 (stereo not given)	0	-5	7	6	-1	?
Cc1ccc(C)c(NC(=O)c2cc(S(=O)(=O)N3CCCc4ccccc43)ccc2F)c1	·	7	5	4	-8	-1%
O=C(CCn1ccc2cc(S(=O)(=O)N3CCCC3)ccc21)NCc1ccccc1Cl	·	-15	-2	7	-1	·
CN(C)CCNc1ncnc2c1sc1nc(-c3ccccc3)c3c(c12)CCCC3	-1	-80*	-22	14	2	?
Cc1[nH]c2ccccc2c1C(=O)c1cc(Cc2ccccc2)sc1N	-2	·	·	·	-4	·
N#Cc1c(NC(=O)CSC2=NCCS2)sc2c1CCCC2	14	-10	-3	1	5	-1%
CSC[C@H]1CN(CCc2ccccc2)C(=O)[C@@H]1CC(=O)Nc1ccccc1	-10	·	·	·	-6	·
CCOc1ccc(CCNC(=O)CS(=O)(=O)Cc2nc(-c3cccc(Cl)c3)oc2C)cc1	·	-16	0	8	-9	·
O=C(c1cccs1)N1CCN(Cc2nc(-c3ccccc3)no2)CC1	-8	·	·	·	1	·
COc1cccc(NC(=O)CSc2nc3ccccc3cc2Cc2ccccc2)c1	-52*	-17	-6	13	1	?
Cn1c(CCNC(=O)c2ccc(F)cc2)nc2ccccc21	-66*	-20	0	2	-8	11%
COc1ccccc1N(C)c1cc2c(c3c1ccn3C)C1CCC2O1 (stereo not given)	-3	·	·	·	-8	·
Cc1cc(C(=O)Nc2cccc([N+](=O)[O-])c2C)cs1	-25	4	-6	1	-16	-8%
CC(C)(c1ccccc1)c1ccc(OCCn2cnc3ccccc3c2=O)cc1	18	5	6	33*	8	13%
Cc1ccc(CNC(=O)/C=C/c2c(Cl)cccc2Cl)cc1	10	-36*	-2	6	-1	0%
O=C(c1ccc(-c2ccccc2)cc1)c1ccc([N+](=O)[O-])cc1	·	7	21	9	·	0%
CC(NCC(O)COc1ccccc1)C1COc2ccccc2O1 (stereo not given)	-85*	0	-2	8	-4	-2%
CCOC(=O)C(C(=O)OCC)C(c1ccccc1)N1CCN(c2ccccc2)CC1 (stereo not given)	?	·	·	·	-20	·
CC(C)c1ccc(C(=O)N2CCOCC2c2cc(C(=O)Nc3ccccc3)no2)cc1 (stereo not given)	13	·	·	·	3	·
